# Experimental data taken from publication PMC7862700, “An all-to-all approach to the identification of sequence-specific readers for epigenetic DNA modifications on cytosine”.
# Legend:
# Test in all cases: DAPPL (digital affinity profiling via proximity ligation, sequencing); 10 mM Tris-HCl pH 7.5, 50 mM NaCl, 1 mM DTT, 4% glycerol, room temperature, 30 min; GST-TFs on glutathione beads, 16-mer random dsDNA library, 0.1% formaldehyde crosslink after washing; high values mean tight binding
# [1] = target: T1, FLI1 (Homo sapiens, UniProt Q01543 1-452); details: protein: recombinant; tags: N-terminal GST; dsDNA, one strand shown
# T1 sequence: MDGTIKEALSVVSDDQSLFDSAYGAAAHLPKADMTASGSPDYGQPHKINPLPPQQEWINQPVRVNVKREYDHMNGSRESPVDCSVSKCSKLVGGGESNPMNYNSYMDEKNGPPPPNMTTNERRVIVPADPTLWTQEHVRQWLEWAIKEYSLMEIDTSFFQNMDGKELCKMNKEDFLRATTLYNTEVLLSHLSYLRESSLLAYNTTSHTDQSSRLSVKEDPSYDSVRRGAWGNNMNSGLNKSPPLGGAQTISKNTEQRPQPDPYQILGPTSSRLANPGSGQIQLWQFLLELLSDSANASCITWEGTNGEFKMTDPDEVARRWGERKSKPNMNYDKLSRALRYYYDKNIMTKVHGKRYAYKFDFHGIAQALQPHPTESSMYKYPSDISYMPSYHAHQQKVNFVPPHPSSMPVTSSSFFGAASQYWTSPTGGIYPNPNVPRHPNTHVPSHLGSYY
# Summary of the method: (§1)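 GST fusions of human transcription factors were expressed in yeast and captured with glutathione beads. Once given DNA barcodes and pooled alongside a tag-only sample, they were incubated for 30 min at room temperature with 200 nmole of a random double-stranded 16-mer DNA library in Tris/NaCl/DTT/glycerol buffer, then washed, crosslinked (0.1% formaldehyde), proximity-ligated, PCR-amplified and sequenced on an Illumina NextSeq500. The binding signal of each hexamer is its read frequency for a factor divided by its frequency for the tag-only sample.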
# [2] = target: T2, ELK1 (Homo sapiens, UniProt P19419 1-428); details: protein: recombinant; tags: N-terminal GST; dsDNA, one strand shown
# T2 sequence: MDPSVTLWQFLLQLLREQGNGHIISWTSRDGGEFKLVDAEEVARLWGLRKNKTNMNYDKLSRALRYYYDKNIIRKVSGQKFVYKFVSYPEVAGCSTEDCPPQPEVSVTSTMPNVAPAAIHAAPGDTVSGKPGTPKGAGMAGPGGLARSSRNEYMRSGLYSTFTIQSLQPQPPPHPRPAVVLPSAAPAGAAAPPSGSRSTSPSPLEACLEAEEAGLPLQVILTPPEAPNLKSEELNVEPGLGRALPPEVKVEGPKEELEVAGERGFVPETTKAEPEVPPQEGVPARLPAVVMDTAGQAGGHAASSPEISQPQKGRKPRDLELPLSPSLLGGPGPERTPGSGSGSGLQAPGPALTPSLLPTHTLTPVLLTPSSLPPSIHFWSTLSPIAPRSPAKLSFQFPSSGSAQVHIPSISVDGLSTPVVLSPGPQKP
# Summary of the method: as §1
# [3] = target: T3, GABPA (Homo sapiens, UniProt Q06546 1-454); details: protein: recombinant; tags: N-terminal GST; dsDNA, one strand shown
# T3 sequence: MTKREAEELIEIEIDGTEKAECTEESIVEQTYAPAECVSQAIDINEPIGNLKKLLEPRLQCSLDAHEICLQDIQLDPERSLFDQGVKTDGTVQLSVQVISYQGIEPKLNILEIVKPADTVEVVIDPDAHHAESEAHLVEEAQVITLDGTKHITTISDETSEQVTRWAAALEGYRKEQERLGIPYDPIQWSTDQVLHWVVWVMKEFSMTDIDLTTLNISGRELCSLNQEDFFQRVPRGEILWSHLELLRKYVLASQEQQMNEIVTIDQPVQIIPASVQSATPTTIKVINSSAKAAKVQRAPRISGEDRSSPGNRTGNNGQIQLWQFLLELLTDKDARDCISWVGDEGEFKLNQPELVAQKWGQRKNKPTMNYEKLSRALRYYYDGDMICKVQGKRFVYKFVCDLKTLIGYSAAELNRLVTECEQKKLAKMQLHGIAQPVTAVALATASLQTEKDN
# Summary of the method: as §1
# [4] = target: T4, ERG (Homo sapiens, UniProt P11308 1-479); details: protein: recombinant; tags: N-terminal GST; dsDNA, one strand shown
# T4 sequence: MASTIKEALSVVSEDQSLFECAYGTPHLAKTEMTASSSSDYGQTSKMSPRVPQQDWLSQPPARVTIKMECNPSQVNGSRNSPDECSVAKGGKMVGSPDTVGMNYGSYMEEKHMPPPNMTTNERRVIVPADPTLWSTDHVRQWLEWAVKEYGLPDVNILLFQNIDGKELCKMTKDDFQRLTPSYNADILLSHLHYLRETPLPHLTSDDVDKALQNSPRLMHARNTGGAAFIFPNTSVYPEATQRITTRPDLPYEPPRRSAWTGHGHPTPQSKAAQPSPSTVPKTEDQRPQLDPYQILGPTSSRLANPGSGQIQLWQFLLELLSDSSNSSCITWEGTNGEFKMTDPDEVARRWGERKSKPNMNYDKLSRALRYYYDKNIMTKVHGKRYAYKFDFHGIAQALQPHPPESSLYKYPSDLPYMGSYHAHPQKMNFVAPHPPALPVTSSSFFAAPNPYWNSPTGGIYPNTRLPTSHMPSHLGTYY
# Summary of the method: as §1
# [5] = target: ELF1 (Homo sapiens, UniProt P32519 1-619); details: protein: recombinant; tags: N-terminal GST; dsDNA, one strand shown
# Chain of ELF1 (P32519 whole entry): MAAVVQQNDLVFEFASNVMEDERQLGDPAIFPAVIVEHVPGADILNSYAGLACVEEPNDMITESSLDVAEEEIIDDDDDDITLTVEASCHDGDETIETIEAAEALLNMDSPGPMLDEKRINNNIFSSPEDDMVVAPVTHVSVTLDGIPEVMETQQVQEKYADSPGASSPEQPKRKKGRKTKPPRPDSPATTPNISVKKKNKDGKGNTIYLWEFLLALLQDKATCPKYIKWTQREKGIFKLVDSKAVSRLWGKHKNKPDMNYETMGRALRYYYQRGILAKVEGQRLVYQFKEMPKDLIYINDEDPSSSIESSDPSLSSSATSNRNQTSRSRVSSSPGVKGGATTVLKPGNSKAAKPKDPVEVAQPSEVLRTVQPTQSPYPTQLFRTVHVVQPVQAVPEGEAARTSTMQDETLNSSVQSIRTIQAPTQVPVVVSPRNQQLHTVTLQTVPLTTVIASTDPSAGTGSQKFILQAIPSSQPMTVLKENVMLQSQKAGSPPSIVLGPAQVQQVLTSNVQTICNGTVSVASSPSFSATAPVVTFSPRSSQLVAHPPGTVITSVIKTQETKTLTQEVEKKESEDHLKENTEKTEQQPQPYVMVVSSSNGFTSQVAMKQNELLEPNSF
# Summary of the method: as §1
# [6] = target: T5, EHF (Homo sapiens, UniProt Q9NZC4 1-300); details: protein: recombinant; tags: N-terminal GST; dsDNA, one strand shown
# T5 sequence: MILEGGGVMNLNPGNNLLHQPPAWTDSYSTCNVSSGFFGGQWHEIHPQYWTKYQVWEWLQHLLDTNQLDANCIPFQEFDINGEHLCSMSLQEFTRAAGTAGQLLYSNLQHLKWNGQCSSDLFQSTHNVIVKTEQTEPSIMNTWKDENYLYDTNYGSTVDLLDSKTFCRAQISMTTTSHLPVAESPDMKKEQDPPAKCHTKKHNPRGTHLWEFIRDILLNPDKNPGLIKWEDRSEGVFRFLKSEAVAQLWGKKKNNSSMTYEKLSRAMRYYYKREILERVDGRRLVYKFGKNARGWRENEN
# Summary of the method: as §1
# [7] = target: SPI1 (Homo sapiens, UniProt P17947 1-270); details: protein: recombinant; tags: N-terminal GST; dsDNA, one strand shown
# Summary of the method: as §1
# [8] = target: SPIB (Homo sapiens, UniProt Q01892 1-262); details: protein: recombinant; tags: N-terminal GST; dsDNA, one strand shown
# Chain of SPIB (Q01892 whole entry): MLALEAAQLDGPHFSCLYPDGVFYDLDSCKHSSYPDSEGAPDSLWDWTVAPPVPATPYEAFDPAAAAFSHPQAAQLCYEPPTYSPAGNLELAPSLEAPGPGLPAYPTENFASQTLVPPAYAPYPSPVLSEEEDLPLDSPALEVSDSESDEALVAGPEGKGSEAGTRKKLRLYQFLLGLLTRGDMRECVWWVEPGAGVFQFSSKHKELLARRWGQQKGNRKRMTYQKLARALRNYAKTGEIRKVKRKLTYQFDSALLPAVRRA
# Summary of the method: as §1
# [9] = target: T6, ELK3 (Homo sapiens, UniProt P41970 1-407); details: protein: recombinant; tags: N-terminal GST; dsDNA, one strand shown
# T6 sequence: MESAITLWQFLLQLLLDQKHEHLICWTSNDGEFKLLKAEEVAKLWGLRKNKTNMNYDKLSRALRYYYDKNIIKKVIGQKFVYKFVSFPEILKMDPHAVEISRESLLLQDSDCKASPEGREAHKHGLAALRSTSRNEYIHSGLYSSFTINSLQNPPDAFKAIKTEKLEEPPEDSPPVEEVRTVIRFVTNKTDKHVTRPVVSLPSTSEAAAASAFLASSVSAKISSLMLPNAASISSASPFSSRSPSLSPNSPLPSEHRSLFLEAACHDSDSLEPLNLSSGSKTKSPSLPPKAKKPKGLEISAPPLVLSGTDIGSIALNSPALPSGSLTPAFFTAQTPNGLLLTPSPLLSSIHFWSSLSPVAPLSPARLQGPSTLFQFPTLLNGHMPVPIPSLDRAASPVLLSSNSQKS
# Summary of the method: as §1
# [10] = target: T7, FEV (Homo sapiens, UniProt Q99581 1-238); details: protein: recombinant; tags: N-terminal GST; dsDNA, one strand shown
# T7 sequence: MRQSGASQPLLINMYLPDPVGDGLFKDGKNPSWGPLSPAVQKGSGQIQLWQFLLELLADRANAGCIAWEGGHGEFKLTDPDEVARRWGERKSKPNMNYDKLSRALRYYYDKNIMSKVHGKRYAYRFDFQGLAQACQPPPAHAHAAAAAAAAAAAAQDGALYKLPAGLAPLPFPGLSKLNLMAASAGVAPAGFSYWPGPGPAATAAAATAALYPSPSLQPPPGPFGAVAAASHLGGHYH
# Summary of the method: as §1
# [11] = target: ETV5 (Homo sapiens, UniProt P41161 1-510); details: protein: recombinant; tags: N-terminal GST; dsDNA, one strand shown
# Chain of ETV5 (P41161 whole entry): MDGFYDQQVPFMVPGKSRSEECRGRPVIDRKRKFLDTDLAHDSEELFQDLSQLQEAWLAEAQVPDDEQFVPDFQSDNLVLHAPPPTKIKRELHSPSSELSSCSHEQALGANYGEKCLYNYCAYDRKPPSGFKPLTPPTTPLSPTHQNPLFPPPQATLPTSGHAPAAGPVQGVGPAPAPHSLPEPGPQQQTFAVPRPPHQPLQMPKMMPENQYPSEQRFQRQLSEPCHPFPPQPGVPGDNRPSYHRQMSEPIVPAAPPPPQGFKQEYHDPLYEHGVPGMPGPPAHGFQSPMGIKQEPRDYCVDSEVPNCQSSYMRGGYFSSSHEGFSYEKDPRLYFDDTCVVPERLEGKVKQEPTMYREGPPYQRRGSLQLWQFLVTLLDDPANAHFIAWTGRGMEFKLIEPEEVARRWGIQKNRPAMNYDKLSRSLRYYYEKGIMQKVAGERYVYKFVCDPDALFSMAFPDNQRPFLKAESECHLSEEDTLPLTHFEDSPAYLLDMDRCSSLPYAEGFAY
# Summary of the method: as §1
# [12] = target: HSF1 (Homo sapiens, UniProt Q00613 1-529); details: protein: recombinant; tags: N-terminal GST; chain copies: 3; dsDNA, one strand shown
# Chain of HSF1 (Q00613 whole entry): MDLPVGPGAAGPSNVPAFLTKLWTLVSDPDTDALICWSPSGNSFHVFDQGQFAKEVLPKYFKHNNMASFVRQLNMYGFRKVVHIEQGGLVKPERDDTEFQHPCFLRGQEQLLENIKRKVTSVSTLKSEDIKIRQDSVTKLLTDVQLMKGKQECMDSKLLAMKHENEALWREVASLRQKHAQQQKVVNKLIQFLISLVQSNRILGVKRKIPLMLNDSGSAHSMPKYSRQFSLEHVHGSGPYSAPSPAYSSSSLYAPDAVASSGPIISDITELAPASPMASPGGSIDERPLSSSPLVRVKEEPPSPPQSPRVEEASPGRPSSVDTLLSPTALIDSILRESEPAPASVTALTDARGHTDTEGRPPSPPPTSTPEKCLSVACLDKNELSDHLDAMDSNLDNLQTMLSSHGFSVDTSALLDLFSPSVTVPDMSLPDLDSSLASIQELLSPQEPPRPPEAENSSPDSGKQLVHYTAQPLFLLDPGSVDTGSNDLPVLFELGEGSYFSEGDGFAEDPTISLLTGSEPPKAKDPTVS
# Summary of the method: as §1
# [13] = target: T8, SPIC (Homo sapiens, UniProt Q8N5J4 1-248); details: protein: recombinant; tags: N-terminal GST; dsDNA, one strand shown
# T8 sequence: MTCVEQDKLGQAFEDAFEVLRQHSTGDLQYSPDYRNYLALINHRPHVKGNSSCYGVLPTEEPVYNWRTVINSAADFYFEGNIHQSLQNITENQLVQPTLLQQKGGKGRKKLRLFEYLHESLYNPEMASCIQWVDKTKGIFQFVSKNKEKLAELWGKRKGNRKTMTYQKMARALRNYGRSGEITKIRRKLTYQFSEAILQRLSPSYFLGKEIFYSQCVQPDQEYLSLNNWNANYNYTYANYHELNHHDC
# Summary of the method: as §1
# [14] = target: ELF4 (Homo sapiens, UniProt Q99607 1-663); details: protein: recombinant; tags: N-terminal GST; dsDNA, one strand shown
# Chain of ELF4 (Q99607 whole entry): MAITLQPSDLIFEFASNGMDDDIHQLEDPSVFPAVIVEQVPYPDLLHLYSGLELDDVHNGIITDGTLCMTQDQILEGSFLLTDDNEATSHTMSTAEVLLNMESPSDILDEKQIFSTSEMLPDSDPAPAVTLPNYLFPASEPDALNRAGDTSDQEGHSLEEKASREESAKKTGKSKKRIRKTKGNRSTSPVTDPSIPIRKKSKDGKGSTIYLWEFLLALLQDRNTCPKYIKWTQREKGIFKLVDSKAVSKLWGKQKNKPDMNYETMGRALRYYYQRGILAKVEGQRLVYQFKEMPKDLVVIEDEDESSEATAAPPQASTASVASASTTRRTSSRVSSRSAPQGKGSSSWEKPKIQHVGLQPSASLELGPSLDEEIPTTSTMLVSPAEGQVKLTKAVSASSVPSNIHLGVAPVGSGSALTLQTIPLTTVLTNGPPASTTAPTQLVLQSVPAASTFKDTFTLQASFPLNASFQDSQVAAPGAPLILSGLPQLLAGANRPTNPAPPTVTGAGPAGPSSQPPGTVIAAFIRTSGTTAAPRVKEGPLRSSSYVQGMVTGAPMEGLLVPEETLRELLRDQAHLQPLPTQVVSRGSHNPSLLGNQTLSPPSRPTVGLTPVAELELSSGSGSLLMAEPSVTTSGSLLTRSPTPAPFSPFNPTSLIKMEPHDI
# Summary of the method: as §1
# [15] = target: T9, ELK4 (Homo sapiens, UniProt P28324-2 1-405); details: protein: recombinant; tags: N-terminal GST; dsDNA, one strand shown
# T9 sequence: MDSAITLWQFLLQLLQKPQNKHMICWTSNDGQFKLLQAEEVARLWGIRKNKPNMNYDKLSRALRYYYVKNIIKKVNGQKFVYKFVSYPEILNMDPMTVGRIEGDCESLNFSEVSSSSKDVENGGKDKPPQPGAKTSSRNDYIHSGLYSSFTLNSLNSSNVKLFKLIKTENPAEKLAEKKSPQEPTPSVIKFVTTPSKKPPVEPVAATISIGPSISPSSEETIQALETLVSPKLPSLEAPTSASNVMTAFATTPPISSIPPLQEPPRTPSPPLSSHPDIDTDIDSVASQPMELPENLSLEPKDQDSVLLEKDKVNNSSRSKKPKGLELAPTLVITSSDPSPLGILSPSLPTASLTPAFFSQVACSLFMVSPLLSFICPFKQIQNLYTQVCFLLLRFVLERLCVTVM
# Summary of the method: as §1
# [16] = target: T10, ETV2 (Homo sapiens, UniProt O00321 1-342); details: protein: recombinant; tags: N-terminal GST; dsDNA, one strand shown
# T10 sequence: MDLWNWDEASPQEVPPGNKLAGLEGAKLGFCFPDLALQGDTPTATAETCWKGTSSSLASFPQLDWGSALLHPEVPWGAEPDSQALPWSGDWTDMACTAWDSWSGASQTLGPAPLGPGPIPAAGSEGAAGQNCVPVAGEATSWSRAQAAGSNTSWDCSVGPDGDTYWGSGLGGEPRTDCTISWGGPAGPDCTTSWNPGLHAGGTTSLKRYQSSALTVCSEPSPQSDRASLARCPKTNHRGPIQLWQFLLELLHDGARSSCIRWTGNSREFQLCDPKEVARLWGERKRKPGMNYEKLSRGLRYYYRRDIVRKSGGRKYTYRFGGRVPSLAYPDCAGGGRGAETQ
# Summary of the method: as §1
# [17] = target: T11, ELF3 (Homo sapiens, UniProt P78545 1-371); details: protein: recombinant; tags: N-terminal GST; dsDNA, one strand shown
# T11 sequence: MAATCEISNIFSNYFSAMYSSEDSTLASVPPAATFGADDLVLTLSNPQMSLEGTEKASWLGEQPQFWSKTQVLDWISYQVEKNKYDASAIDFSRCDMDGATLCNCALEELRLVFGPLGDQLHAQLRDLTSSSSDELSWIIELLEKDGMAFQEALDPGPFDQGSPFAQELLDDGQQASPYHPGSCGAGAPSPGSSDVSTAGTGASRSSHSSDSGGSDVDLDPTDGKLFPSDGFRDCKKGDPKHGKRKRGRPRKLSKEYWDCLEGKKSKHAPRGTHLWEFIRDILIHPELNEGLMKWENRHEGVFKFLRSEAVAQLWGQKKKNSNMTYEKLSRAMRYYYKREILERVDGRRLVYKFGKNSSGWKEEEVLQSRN
# Summary of the method: as §1
# [18] = target: CRX (Homo sapiens, UniProt O43186 1-299); details: protein: recombinant; tags: N-terminal GST; dsDNA, one strand shown
# Chain of CRX (O43186 whole entry): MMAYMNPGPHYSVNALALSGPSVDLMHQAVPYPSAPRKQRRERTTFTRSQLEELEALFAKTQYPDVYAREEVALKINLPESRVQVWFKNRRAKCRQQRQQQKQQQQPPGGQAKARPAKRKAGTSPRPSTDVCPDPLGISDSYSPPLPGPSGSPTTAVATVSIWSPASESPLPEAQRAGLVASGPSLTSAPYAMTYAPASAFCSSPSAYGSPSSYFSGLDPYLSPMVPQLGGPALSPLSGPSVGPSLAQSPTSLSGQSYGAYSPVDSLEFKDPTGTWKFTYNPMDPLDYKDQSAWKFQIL
# Summary of the method: as §1
# [19] = target: ETV1 (Homo sapiens, UniProt P50549 1-477); details: protein: recombinant; tags: N-terminal GST; dsDNA, one strand shown
# Chain of ETV1 (P50549 whole entry): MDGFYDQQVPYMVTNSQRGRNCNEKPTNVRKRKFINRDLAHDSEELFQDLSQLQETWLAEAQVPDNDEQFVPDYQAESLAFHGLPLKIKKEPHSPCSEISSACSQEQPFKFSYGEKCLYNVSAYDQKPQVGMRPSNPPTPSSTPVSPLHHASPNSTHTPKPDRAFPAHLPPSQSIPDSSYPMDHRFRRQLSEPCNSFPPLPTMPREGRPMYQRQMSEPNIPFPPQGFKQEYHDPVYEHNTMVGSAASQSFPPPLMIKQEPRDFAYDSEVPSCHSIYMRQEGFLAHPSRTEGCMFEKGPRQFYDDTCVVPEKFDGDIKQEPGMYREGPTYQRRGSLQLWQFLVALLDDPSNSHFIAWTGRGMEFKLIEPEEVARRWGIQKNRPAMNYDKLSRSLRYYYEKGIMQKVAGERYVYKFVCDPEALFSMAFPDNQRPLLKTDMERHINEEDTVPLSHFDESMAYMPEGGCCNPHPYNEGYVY
# Summary of the method: as §1
sequence,measurement,setting,value
ACTAAT,binding signal,[1],"1.33 fold enrichment (6-mer frequency, TF over GST control)"
same,binding signal,[2],"1.27 fold enrichment (6-mer frequency, TF over GST control)"
same,binding signal,[3],"1.23 fold enrichment (6-mer frequency, TF over GST control)"
same,binding signal,[4],"1.2 fold enrichment (6-mer frequency, TF over GST control)"
same,binding signal,[5],"1.33 fold enrichment (6-mer frequency, TF over GST control)"
same,binding signal,[6],"1.37 fold enrichment (6-mer frequency, TF over GST control)"
same,binding signal,[7],"1.28 fold enrichment (6-mer frequency, TF over GST control)"
same,binding signal,[8],"1.39 fold enrichment (6-mer frequency, TF over GST control)"
same,binding signal,[9],"1.37 fold enrichment (6-mer frequency, TF over GST control)"
same,binding signal,[10],"1.19 fold enrichment (6-mer frequency, TF over GST control)"
same,binding signal,[11],"1.3 fold enrichment (6-mer frequency, TF over GST control)"
same,binding signal,[12],"1.81 fold enrichment (6-mer frequency, TF over GST control)"
same,binding signal,[13],"1.46 fold enrichment (6-mer frequency, TF over GST control)"
same,binding signal,[14],"1.36 fold enrichment (6-mer frequency, TF over GST control)"
same,binding signal,[15],"1.24 fold enrichment (6-mer frequency, TF over GST control)"
same,binding signal,[16],"1.38 fold enrichment (6-mer frequency, TF over GST control)"
same,binding signal,[17],"1.33 fold enrichment (6-mer frequency, TF over GST control)"
same,binding signal,[18],"2.71 fold enrichment (6-mer frequency, TF over GST control)"
same,binding signal,[19],"1.3 fold enrichment (6-mer frequency, TF over GST control)"
